# Assay results: the supplement of paper PMC6555819
# What was measured:
# Assay in all cases: PBM binding z-score (relative to random genomic background probes); higher = stronger binding; sequences stand for … in GC…GCGATTGACAGCGTAGAATGAAGG
# [1] = system: RARb homodimer (NR concentration 270 nM)
# In short: (§1)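 Probes were double-stranded and carried 34-nt variable regions with direct-repeat seeds, single-nucleotide variants, half-site ablations and random human genomic background sequences, printed on custom Agilent 4×180K protein-binding microarrays. Arrays were incubated 1 h with ligand-free nuclear receptor dimers in PBS pH 7.4, 2% milk, 0.02% Triton X-100, 1 mM DTT, 0.2 mg/mL BSA and 0.4 mg/ml salmon testes DNA. Antibodies against each partner (one per run) detected binding, and scanned fluorescence was regression-normalized. Binding z-scores use the random background probes as reference.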
# [2] = system: RARg:RXRa (NR concentration 270 nM, RXRa partner concentration 90 nM)
# In short: as §1
# [3] = system: RARg homodimer (NR concentration 270 nM)
# In short: as §1
# [4] = system: RXRa DBDmut IVT, anti-RXR (DBD mutation: RXRa K156A/R161A, NR concentration 90 nM)
# In short: as §1
# [5] = system: RXRa homodimer (NR concentration 180 nM)
# In short: as §1
# [6] = system: THRa:RXRa (NR concentration 90 nM, RXRa partner concentration 90 nM)
# In short: as §1
# [7] = system: THRa homodimer (NR concentration 90 nM)
# In short: as §1
# [8] = system: VDR:RXRa (NR concentration 270 nM, RXRa partner concentration 90 nM)
# In short: as §1
# [9] = system: VDR homodimer (NR concentration 270 nM)
# In short: as §1
Sequence,PBM binding z-score [1],PBM binding z-score [2],PBM binding z-score [3],PBM binding z-score [4],PBM binding z-score [5],PBM binding z-score [6],PBM binding z-score [7],PBM binding z-score [8],PBM binding z-score [9]
GGAACGAGGGCAAGGTGATAGCAGAGTTTGATGG,2.04,1.26,2.2,1.62,0.928,1.89,0.882,0.867,2.05
CCTATCAGTTGACCATAAGGGCAACCGAAGCTCG,1.93,1.48,1.03,0.139,0.916,1.98,1.26,0.912,0.554
CGTGCTAGGTCATGGTCAGCTAATCTACAGTATG,3.2,3.97,4.74,1.87,2.75,3.12,1.2,1.7,0.319
TCTGCTCGGTCAACGATGGTCAGCTAATCTGCTA,1.65,1.41,2.83,0.129,0.25,0.269,-0.89,-0.245,-0.978
TCGAGTAGGTTAGTCGGGGCATTAAGCCAACATA,0.232,0.0892,-0.106,0.352,-0.0422,1.02,-0.508,1.66,0.177
GCTCGTAGGACAAGGTCAGAGCTTTGTCCGTAGA,2.93,2.95,3.49,0.281,2.55,2.64,0.975,1.4,0.106
TCTTGTAGATCAGCGGGTTAAGAAAGCTGGCCAA,0.0505,-0.0561,-0.559,0.982,0.349,0.0519,-0.241,0.539,-0.169
ACAGACATGTGATGAAGGTAACTCAGGCTATCAT,-0.417,0.0722,0.176,0.00385,0.168,0.492,-0.106,-0.214,-0.35
TCTTTTAGATCAATAGAGGTTAAGAAAGTGCGCT,1.25,1.22,1.09,0.967,1.58,2.4,-0.64,2.22,0.459
ATATGTAGGTTATCGGGTCATTCGGTTTGCGCAT,2.88,3.2,2.3,1.52,3.53,3.28,2.94,5.19,4.19
TCTAGTTGGTCACGGATGTCACACACGACGGGTA,1.57,1.43,1.91,0.683,1.15,0.409,0.417,1.18,0.656
ACTAGCAGGCCAAGGGTCACTCAAGATTAGTCCG,3.86,4.17,3.74,0.678,3.93,2.65,0.199,2.61,1.29
CAAACTAGGTCAAGAGGTCAAGGTCCGCTTCCCG,5.98,7.92,7.98,2.28,8.06,4.25,3.13,5.53,3.74
TCTAGTTGATCAAAGGTCACACACTCGAAATGCG,4.89,6.54,5.95,2.21,7.03,4.22,2.08,5.05,2.79
ACAGACAGGTGATGAAGGTGACTCAGGCTATCAT,1.34,0.646,0.55,-0.283,0.581,1.01,-0.00476,0.516,-0.102
CCTACTGTGCCACGAAAGGTCATTGATTCAGTGA,4.67,4.41,3.73,1.43,4.76,3.46,1.67,4.38,2.34
ACAGACAGGTGCGTGAAGGTAACTCAGCTGGACG,-0.567,-0.319,-0.0259,-0.249,-0.0792,-0.227,-0.945,-0.488,-0.569
TAGCCTAGGTCATTGGGCCAGGATAGTACGCATC,2.8,3.79,4.56,1.25,2.67,2.74,0.55,1.85,0.858
ACAGACAGGTGAGTGAAGGTAACTAAGCTGGACG,0.0814,0.264,0.483,-0.523,0.122,1.38,-0.413,-0.372,-0.429
CCTCTGAGGACAACAGGAGGTCAGAGCTGCCAGA,3.48,3.66,3.51,1.29,1.78,3.92,3.02,2.17,1.69
CAAACCAGGTCAAGGTCAAAGTCGGTTTGTGCCA,5.11,6.13,6.35,3.39,6.52,4.77,4.35,5.66,4.97
AATACAGGGTCACTATGCCAGAGTAGGTACGAAT,2.83,4.76,4.14,2.94,5.15,3.31,1.27,3.91,2.48
TCATATAGGTAAACAGGTGAAAGACCGTAAGTTA,0.437,0.712,0.452,1.32,1.17,0.539,0.114,1.05,0.225
CTCGAAAGGTCCGTTGAGGTGAGTATACGGATAA,0.529,0.513,0.708,0.119,0.313,4.14,0.988,0.243,0.885
CCTGCTAGGTCGATGGTCAGCTAAAGCAGCTCGC,0.8,0.222,0.416,0.224,-0.11,0.103,-0.265,-0.292,-0.719
CGAACTAGGTCAAGGACAGTGGATCTCCGCACGC,3.1,3.74,4.5,1.34,2.41,3.05,2,1.22,0.315

Sequence,PBM binding z-score [1],PBM binding z-score [2],PBM binding z-score [3],PBM binding z-score [4],PBM binding z-score [5],PBM binding z-score [6],PBM binding z-score [7],PBM binding z-score [8],PBM binding z-score [9]
CCAGACAGGTGAAGGGTAACTCAGTCTGGTACGC,0.722,0.492,0.626,-0.69,0.751,0.21,-0.441,-0.111,-0.55
TCGAGTAGTTTAGGGGCATTCAGAATGGCGTCGA,0.436,0.014,-0.0825,0.68,0.467,1.33,0.108,0.605,1.55
ACTAGCAGGCAAAGTTTGGGTCACTCAAACAAAG,1.61,0.87,0.559,-0.386,0.711,2.14,0.949,0.478,0.233
CGTCCAAGGTCAGAGGTCAGTGAAGAGATGACGG,5.38,7.02,7.05,2.66,7.78,4.58,2.42,5.16,2.61
TCGAGTAGGTTAGTGGGGGCATTCAGCCAACATA,1.75,1.55,1.14,1.36,1.34,2.29,1.16,5.48,3.31
GCTCACGGGTCAAAGGTTATAGCATGAATAGAAT,3.32,6.64,4.64,2.36,9.1,3.78,-0.0294,5.38,1.19
CGTCCAAGGTCATAGGAGCTCAGTGAAGACAGAT,3.58,5.66,5.78,3.96,5.68,4.03,2.37,4.11,2.47
CATACAGGGTCAGCTAGGCCAAAGTAGGGACGGC,3.27,4.71,5.14,1.49,4.24,3.16,0.87,4.73,2.11
TCTAGTTAGTCACGGAGGTCACACACGACGGGTA,3.95,3.7,3.44,1.24,4.28,3.56,2.59,4.24,1.97
TCATATAGGTATACAGGTGAAAGTCCGTAAGTTA,0.863,0.487,0.35,1.58,1.14,0.729,0.585,1.07,0.541
TGAATGAGGTTATAAAATCAGGGAACGTTGCAAA,0.0245,1.01,0.843,0.43,1.44,1.56,-0.0954,0.918,0.227
CCTCGGAGGACAGCAGGTCAGAGCTGTCCGCTTT,2.25,2.17,1.91,-0.0565,0.242,1.74,0.123,-0.115,-0.273
ATCTCTATGTAAAGTTCAGTGAAAGATCGATAGA,2.23,2.06,2.29,1.3,1.08,0.757,-0.304,1.26,2.03
TCATATAGGTAAAAGGTGAACGTCGGTGTGGTAA,2.19,2.22,1.26,1.84,2.94,1.84,0.67,1.79,0.547
CGTCAAAGTTCAACTAAGGTAACCTAAAGCACGC,4.36,6.08,6.64,4.81,4.92,5.31,2.1,4.68,4.48
ACTTACGGGTGAACGAGGTTATAGCACGCGTATA,1.2,1.47,0.987,0.294,2.06,2.39,0.511,5.33,1.01
TCTCGGAGGACAGGAAGGTCAGAGCTTTCCAGAG,3.54,2.42,2.34,0.51,1.69,2.1,0.256,1.57,0.37
TAGCCTAGGTTAGATCGGGCCAGTATACGCTATA,-0.0792,-0.00796,0.127,-0.662,-0.141,2.61,-0.725,-0.4,-0.374
CCTACTGGGCCAAGGTCATTCATCAGTCAAAGCA,3.52,3.84,3.48,1.7,3.42,3.44,2.53,3.55,3.56
CCTGCCAGGTCAATGGTCAGCTAAAGCAGCTCGC,3.05,3.74,4.06,1.44,2.57,3.19,1.4,1.5,0.0635
TCGAGTAGGTTAGTCCGGGCATTCAGCCAACATA,0.125,-0.242,-0.282,0.0956,-0.186,0.527,-0.31,0.223,-0.163
AATACAGGGTCATCGTAGGCCACAGTACGCACAG,4.02,6,5.52,3.39,6.9,4.93,1.72,5.63,3.13
CCGACTGGGGCAGAAACGTTACCATACCATCCGG,-0.276,-0.119,-0.0645,-0.654,-0.341,-0.691,-0.735,-0.901,-0.552
AGATGTAGGTTACATCCGGGTCATTCAGGCTATG,2.87,3.6,2.14,0.74,3.33,3.72,2.08,4,2.53
CGAACTAGGACAAGGACAGTGAATCTCCGCACGC,0.532,0.083,0.606,0.343,0.0441,1.8,1.32,-0.159,0.0217
CGTCCAAGGTCAATGCTAGGGCAGTGAAAGCATT,4.25,6.47,6.26,3.44,4.5,3.96,1.89,3.92,1.93
